Measurements published in PubChem BioAssay.
A number with no mark means an inactive call.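 Rule for the calls: active = RAM network inhibition above 8.4% in each of two replicates, 3 SD over the compound average; inconclusive = above 8.4% inhibition in only one replicate; inactive = 8.4% inhibition or less in each replicate.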

Test: RAM signaling pathway blockade in yeast – S. cerevisiae, Pdr1DBD-CYC8 efflux-inhibited sensitized strain, primary screen (AID 1298);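 note: 0% = DMSO untreated cells without growth and 100% = 10 µM 1-NA-PP1 full growth; higher means more yeast growth rescued from 5-FOA killing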
Conditions: S. cerevisiae cbk1-as DSE1-URA3 strain, 5-FOA growth OD615, 2 d; at 50 µM; stronger effect = higher value
For `COc1c2c(nc3ccccc13)OC(C(C)(O)COC(C)=O)C2` (stereo unspecified), the RAM network inhibition was 1.41%.
Work on `O=C(Nc1ccc(N2CCCCC2)cc1)c1cncc(Br)c1` yielded an RAM network inhibition of 5.26%.
In the case of `Cc1ccc2oc(=O)c3cnn(CC(=O)NC4CCCCC4C)c3c2c1` (stereo unspecified), the RAM network inhibition is reported as 0.7%.
With `CC1(C)CC(NC(=O)C23CCC(C)(C(=O)C2)C3(C)C)CC(C)(C)N1` (stereo unspecified) the RAM network inhibition was 3.01%.
Work on `CC1(C)CC2(CC(C)(C)N1)OC(=O)N1CCc3ccccc3C12C` (stereo unspecified) yielded an RAM network inhibition of 6.97%.
`COc1ccc(-n2nnnc2S(=O)(=O)CC(=O)N2CCCCC2)cc1` showed an RAM network inhibition of -0.17%.
`CCCCCSc1nc2c(c(=O)[nH]c(=O)n2C)n1CCc1ccccc1` gave an RAM network inhibition of 8.01%.
For `COc1cc2c(cc1OC)C1=C(C#N)CN(CC(=O)O)CN1CC2`, the RAM network inhibition was 1.9%.
Compound `CC(=O)Nc1ccc(S(=O)(=O)N2CCN(c3cccc(C)c3C)CC2)cc1` has an RAM network inhibition of 0.9%.
Compound `C=C(C)CSc1nc2c(c(=O)[nH]c(=O)n2C)n1CCC(C)C` has an RAM network inhibition of 1.85%.
Compound `Cn1c(Cn2c(=O)sc3ccccc32)nnc1SCC(=O)Nc1ccccc1F` has an RAM network inhibition of 9.24%.
With `COC(=O)/C=C(\C)NC(=O)c1cccs1` the RAM network inhibition was 0.06%.
With `COc1cccc(NC(=O)c2ccncc2)c1` the RAM network inhibition was 4.2%.
`CCCCN(C(=O)NC(=O)Nc1nc2ccc(OC)cc2s1)S(C)(=O)=O` showed an RAM network inhibition of 1.09%.
With `CC(C)N1C(=O)C2C(c3ccccc3O)NC(C)(C(=O)O)C2C1=O` (stereo unspecified) the RAM network inhibition was 1.54%.
`Cc1cccn2c(=O)c3cc(C(=O)NCCCN4CCOCC4)n(C)c3nc12` gave an RAM network inhibition of 0.37%.
